{"source": "PubChem BioAssay (NCI)", "note": "Compounds without any hit were thinned out: in the full panel of roughly 83,000, 20% have a hit.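 Plates (96-well) were seeded with cells, treated with compound at one concentration, and incubated for 48 hours before percent growth was determined.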 Unmarked numbers belong to inactive results. Active and inactive are the calls of the source. The calls were made as follows: active = growth percent below 10; inactive = the rest.", "data": [{"tested_on": "MDA-MB-468 breast", "assay": "NCI-60 one-dose screen, 48 h (100 = growth as untreated, 0 = no growth, -100 = all killed)", "settings": "10 µM unless noted", "values": [{"smiles": "COc1ccc(NS(=O)(=O)N2CCCCC2)cc1", "growth": "105%"}, {"smiles": "COCCOC(=O)c1ccc(C(C)C)cc1", "growth": "106%"}, {"smiles": "COc1ccc2cc(C3=CC(=O)CCC3)ccc2c1", "growth": "100%"}, {"smiles": "O=C(NCc1ccccc1)c1cccc([N+](=O)[O-])c1", "growth": "93.8%"}, {"smiles": "Cc1csc(Nc2nc(-c3cccc(Br)c3)nc(C(Cl)(Cl)Cl)n2)n1", "growth": "-29.8% (active)"}, {"smiles": "Cn1c(=O)cc(NC(=O)CN2CCN(c3cc4c(cc3F)c(=O)c(C(=O)O)cn4C3CC3)CC2)[nH]c1=O", "growth": "92.6%"}, {"smiles": "O=C(CCCCCCCCC(=O)N/N=C\\c1cc(Cl)ccc1O)N/N=C\\c1cc(Cl)ccc1O", "growth": "-16% (active)"}, {"smiles": "COc1cccc(-c2cnco2)c1OCc1c(C)c(COc2c(OC)cccc2-c2cnco2)c(C)c(COc2c(OC)cccc2-c2cnco2)c1C", "growth": "59%"}, {"smiles": "N#Cc1c(-c2ccccc2)cc(-c2ccccc2)n(CCCCCC(=O)Nc2ccccc2N)c1=O", "growth": "62.8%"}, {"smiles": "COc1ccc(C(=O)c2cc(C)c(OC)c(C)c2)cc1OC(=O)CCl", "growth": "37.7%"}, {"smiles": "N#CC1CCc2c(c(-c3ccc4nc(N)sc4c3)nc3ccc4[nH]ncc4c23)C1", "note": "(stereo not given)", "growth": "21.4%"}, {"smiles": "O=C(c1ccc(Cl)cc1)N1CCCCC1", "growth": "101%"}, {"smiles": "COc1cc(-c2nc(-c3ccccc3)[nH]c2-c2ccnc(NCCCNS(=O)(=O)c3cccc(F)c3)n2)ccc1F", "growth": "85.1%"}, {"smiles": "Cc1ccc(Cc2c(C=O)nc(N)[nH]c2=O)c2ccccc12", "growth": "106%"}, {"smiles": "COc1cc2nc(Nc3cccc(C(=O)O)c3)nc(N)c2cc1OC", "growth": "108%"}]}]}
